{
  "source": "PubChem BioAssay (NCI)",
  "note": "Several values for one entry are separate records, joined by “and”; a condition that tells them apart may be missing. Equal entries are not always repeated. The panel holds about 83,000 compounds, 20% with a hit somewhere; the sample as a whole holds those more often.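 Values shown are percent growth following 48 h exposure of cells in 96-well plates to a single concentration of compound; below 10 was considered active.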 Unmarked numbers belong to inactive results. Activity calls are given as the source filed them.",
  "data": [
    {"system": "MDA-MB-468 breast", "experiment": "NCI-60 one-dose screen, 48 h (100 = growth as untreated, 0 = no growth, -100 = all killed)", "conditions": "10 µM unless noted", "values": [
      {"smiles": "COC1=CC(=O)C[C@@H](C)[C@]12Oc1c(Cl)c(OC)cc(OC)c1C2=O", "growth": "76.8%"},
      {"smiles": "COc1cc2c(cc1NC(=O)C(F)(F)F)-c1ccc(NC(=O)C(F)(F)F)cc1C2", "growth": "58%"},
      {"smiles": "CCOc1ccc([C@@H]2[C@@H](Oc3ccccc3)C(=O)N2c2cc(OC)c(OC)c(OC)c2)cc1", "growth": "29.4%"},
      {"smiles": "CSC1=C(N)C(=O)c2[nH]cc(CO)c2C1=N", "growth": "-73.5% (active)"},
      {"smiles": "Cc1cc(Nc2cccc(F)c2)nc(NCc2ccccc2)n1", "growth": "16.2%"},
      {"smiles": "CCN(CC)CCOc1cccc2c1C(=O)c1cccc(OCCN(CC)CC)c1C2=O", "growth": "8.32% (active)"},
      {"smiles": "CN1CCN(C(=O)[C@]23CCC(C)(C)C[C@@H]2C2=CC[C@@H]4[C@@]5(C)Cc6c([nH]c7ccccc67)C(C)(C)[C@@H]5CC[C@@]4(C)[C@]2(C)CC3)CC1", "growth": "98%"},
      {"smiles": "C/C(=N\\NC(N)=S)C(C)(C)O", "growth": "26.2%"},
      {"smiles": "Cc1c(Cl)cccc1NCN1C(=O)c2ccccc2C1=O", "growth": "98.4%"},
      {"smiles": "COc1ccc(/C=C/C(C)=N/OCC(=O)O)cc1", "growth": "95.6%"},
      {"smiles": "O=C(Nc1ccc([N+](=O)[O-])cc1Cl)c1cc(Cl)ccc1O", "growth": "-21.5% (active) and -24.3% (active)"},
      {"smiles": "N#Cc1ccc(C(=O)CSc2nccc(Nc3ccc(C(=O)O)cc3)n2)cc1", "growth": "101%"},
      {"smiles": "N#Cc1cccc(-c2cc(-c3ccc4c(c3)OCCO4)[nH]n2)c1", "growth": "18.6%"},
      {"smiles": "Cc1c(C(N)=O)sc2c1C(=O)N(Cc1ccccc1)C1=NN=C(c3ccc(Cl)cc3)CN12", "growth": "60.1%"},
      {"smiles": "O=C(N/N=C\\c1ccc(F)cc1)c1ccc2nc(-c3ccc(Br)cc3)[nH]c2c1", "growth": "34.7%"},
      {"smiles": "O=C(N/N=C/C[C@@H]1[C@@H](/C=C/[C@@H](O)COc2cccc(Cl)c2)[C@H](O)C[C@@H]1O)c1ccncc1", "growth": "97.9%"},
      {"smiles": "O=C1/C(=C/c2cccc(OCc3ccccc3)c2)Oc2cc(OCCN3CCCCC3)ccc21", "growth": "80.4%"},
      {"smiles": "CCN1C(=O)N(CC)C2SC(N/N=C/c3ccccc3)=NC21", "note": "(stereo not given)", "growth": "34.4%"},
      {"smiles": "C=C(C)[C@@H]1C[C@H](O)Cc2cc(F)ccc2N1", "growth": "89.3%"},
      {"smiles": "Nc1nc(N)c2c(n1)NC(c1cccc(Nc3ccnc4cc(C(F)(F)F)ccc34)c1)CC(c1ccc(F)cc1)=N2", "note": "(stereo not given)", "growth": "18%"},
      {"smiles": "CCCNc1nc(N(C)O)nc(N(C)O)n1", "growth": "21.5%"},
      {"smiles": "CCOC(=O)NCCc1ccccc1", "growth": "112%"},
      {"smiles": "CC[C@@]1(C(N)=O)CC2C=CC1C2", "note": "(stereo not given in full)", "growth": "103%"},
      {"smiles": "NC(CSSCC(N)C(=O)O)C(=O)O", "note": "(stereo not given)", "growth": "-17% (active)"},
      {"smiles": "CC(C)Sc1nc(-c2ccc(Br)cc2)c(C#N)c(N2CCCCC2)n1", "growth": "93.9%"},
      {"smiles": "O=C(O)c1cccc2oc(-c3ccccc3O)nc12", "growth": "35.2%"},
      {"smiles": "COc1ccc(Nc2nc(N)nc3c2CCN(Cc2ccc(OC)cc2OC)C3=O)cc1", "growth": "95.6%"},
      {"smiles": "CN1C(=O)N(C)C2C1NN=c1s/c(=C\\c3ccccc3F)c(=O)n12", "note": "(stereo not given)", "growth": "11.6%"},
      {"smiles": "CSc1nc(-c2ccc(F)cc2)c(C#N)c(N2CCOCC2)n1", "growth": "87.3%"},
      {"smiles": "O=C(/C=C/c1ccccc1)n1c(-c2ccc(Cl)cc2)nc2ccccc21", "growth": "-6.61% (active)"},
      {"smiles": "Cn1c(=O)c2[nH]c(SC/C(=N/O)c3ccc(Br)cc3)nc2n(C)c1=O", "growth": "47.1%"},
      {"smiles": "COc1cccc(C2CC(=O)Nc3cc4c(cc32)CCC4)c1OC", "note": "(stereo not given)", "growth": "-2.82% (active)"},
      {"smiles": "C=CCOC(=O)C1=C(C)N(CC)C(=O)NC1c1c(Cl)n(C)c2ccccc12", "note": "(stereo not given)", "growth": "107%"},
      {"smiles": "CCOC(=O)c1nn(C2CCCCO2)c2ccc(NC(=O)CN3CCCC3)cc12", "note": "(stereo not given)", "growth": "111%"},
      {"smiles": "O=C(Nc1c2ccccc2nc2ccccc12)c1ccccc1CN1C(=O)c2ccccc2C1=O", "growth": "0.8% (active)"},
      {"smiles": "Cn1c2ccc(Br)cc2c2c3c(c4c5ccccc5[nH]c4c21)C(=O)N(O)C3=O", "growth": "-52.5% (active)"},
      {"smiles": "Nc1c(C(=O)Nc2ccnc3ccccc23)sc2nc3c(cc12)CN(Cc1ccccc1)CC3", "growth": "44%"},
      {"smiles": "Nc1ncc(-c2ccc3ncnc(N4CCc5cc(F)c(F)cc54)c3c2)cn1", "growth": "4.19% (active)"},
      {"smiles": "CCCCCOc1ccc(/C=N/Nc2cc(C)nc3ccc(Cl)cc23)cc1", "growth": "-29% (active)"},
      {"smiles": "CCCNC(=O)Oc1ccc(/C(=C(/C)Cc2ccc(OC)cc2)c2ccc(OCCN3CCCCC3)cc2)cc1", "growth": "79.6%"}
    ]}
  ]
}
